The structures appear in SMILES notation. Where “and” joins values, the source holds several entries; their conditions need not be identical. Equal entries are not always repeated. Compounds without any hit were thinned out: in the full panel of roughly 83,000, 20% have a hit.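 Single-concentration screen, 48 h exposure, 96-well plates. Endpoint: percent growth. Below 10 = active.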 Calls of active or inactive are those of the source.

The test concerns MDA-MB-468 breast. Nature of the test: NCI-60 one-dose screen, 48 h (100 = growth as untreated, 0 = no growth, -100 = all killed). To be noted: 10 µM. The procedure:
Growth inhibition of the MDA-MB-468 human Breast tumor cell line is measured as a screen for anti-cancer activity. Cells are grown in 96 well plates and exposed to the test compound for 48 hours. Compounds are tested at a single concentration, which is 10^-5 M for most compounds. The reported endpoint is percent growth (GI% or GIPRCNT), where numbers from 0 - 100% represent growth inhibition, and numbers from -100% - 0 represent cell death. For example, a value of 40 represents 60% growth inhibition. A value of 0 means no net growth occurred over the course of the experiment. A value of -40 indicates 40% of cells at the beginning of the experiment died by the end of the experiment. A value of -100 means all cells are dead at the end of the experiment.
NCI-60 Human Tumor Cell Lines Screen was performed using the standard one-dose NCI protocol, which is described in more detail at https://dtp.cancer.gov/discovery_development/nci-60/default.htm.
Compounds with GIPRCNT values below 10 were considered active. Activity score was based on GIPRCNT using the following formula: […]
Score is 0 for GIPRCNT values of 100 or above, 50 for GIPRCNT values of 0, and 100 for GIPRCNT values of -100.
As for `O=C(Nc1cccc(C(F)(F)F)c1)c1cncc(C#Cc2cnc3cccnn23)c1`, the growth was 47.8% (inactive).

Consider `CN1C(=O)/C(=C/c2nccs2)SC1=S`, for which the growth is 65.3% (inactive).

`CN1C(=O)N(C)C2SC(N/N=C/c3ccc(F)cc3)=NC21` (stereo not given): the growth was -12.3% (active).

In the case of `O=C(Nc1ccc(Cl)c([N+](=O)[O-])c1)Nc1ccc(Cl)c([N+](=O)[O-])c1`, the growth was -27.2% (active).

As for `O=C(CS(=O)(=O)c1oc(-c2ccc(Cl)cc2)nc1S(=O)(=O)c1ccccc1)N1CCCC1`, the growth was -90.5% (active).

For the compound `O=C(N/C(=C1/OCCN1Cc1ccccc1)[P+](c1ccccc1)(c1ccccc1)c1ccccc1)c1ccccc1`, the growth was -30% (active).

`Brc1ccc(/C=N/Nc2ncnc3sc4c(c23)CCN(Cc2ccccc2)C4)cc1`: the growth is -7.6% (active).

`Cc1ccc(CNC(=O)Cc2ccc3c(c2)CN(C2CCC(=O)NC2=O)C3=O)cc1` (stereo not given): the growth is -50.8% (active).

Turning to `Cc1ccc2nc(-c3ccc(-c4nnc(SCC(=O)Nc5ccc(Br)cc5)o4)cc3)[nH]c2c1`, the growth is 80.6% (inactive).

`OCCCNc1oc(-c2ccccc2)nc1[P+](c1ccccc1)(c1ccccc1)c1ccccc1`: the growth was -41.3% (active).

Take `Cc1ccc(/C=C/C(=O)c2ccc(NC(=O)CSc3nnc(-c4c[nH]c5ccccc45)n3-c3ccccc3)cc2)c(C)c1`: the growth was 22% (inactive).

`CS(=O)(=O)Nc1ccc(-c2ccc3c(c2)ncn3-c2ccc(NC(=O)Nc3ccc(Br)cc3)cc2)cc1`: the growth was -10.7% (active).

As for `Nc1nc(-c2ccccc2)cs1`, the growth was 55.1% (inactive) and 115% (inactive).

With `COC(=O)CC1CC1C1Cc2c(nc(N(C)S(C)(=O)=O)nc2C(C)C)-c2ccc(F)cc21` (stereo not given), the growth was 74.9% (inactive).

As for `O=C1Nc2cc(-c3ccc(NC(=O)c4cccs4)cc3)ccc2/C1=C/c1ccc[nH]1`, the growth was -19.7% (active).

Consider `CN(C)c1cccc2c(S(=O)(=O)Nc3cccc(-c4csc(NC(=O)CCCCCN5CCN(c6cc7c(cc6F)C(=O)N(C6CCC(=O)NC6=O)C7=O)CC5)n4)c3)cccc12` (stereo not given), for which the growth was 59.7% (inactive).

As to `O=C(CSc1nnc(-c2ccc3nc(-c4ccccc4)[nH]c3c2)o1)Nc1ccc(Cl)cc1`, the growth is 55.8% (inactive).

On to `COc1ccc2[nH]c(O)c(N=NC(=O)COc3ccc(NC(=O)Nc4ccc(Cl)cc4)cc3)c2c1`, for which the growth is -52.3% (active).

For the compound `CC(C)C1=C[C@@]23CC[C@@H]4[C@](C)(CCC[C@]4(C)C(=O)NCc4ccccc4)[C@H]2C[C@@H]1[C@H]1C(=O)CCC(=O)[C@H]13`, the growth is 70.1% (inactive).

On to `COc1cccc(-c2nn(-c3ccccc3)cc2-c2ccnc(NCCCNC(=O)Nc3ccc(F)cc3)c2)c1`, for which the growth is -54.7% (active).

As to `COc1ccc2nc(Nc3cccc(NC(=O)c4ccc(CN5CCN(C)CC5)c(C(F)(F)F)c4)c3)ccc2c1`, the growth is -97.1% (active).

Regarding `CCOC(=O)N/C(=C1/OCCN1C)[P+](c1ccccc1)(c1ccccc1)c1ccccc1`, the growth is -11.4% (active).

`O=C(NO)c1ccc(Cn2ccc3c(NCc4ccccc4)ncnc32)cc1`: the growth was -18.6% (active).

In the case of `O/N=C(\CSc1nnc(-c2c[nH]c3ccccc23)n1-c1ccccc1)c1ccc(Cl)cc1`, the growth was -85.1% (active).

Consider `O=c1cc(-c2ccccc2)oc2cc(OCCCNCc3ccccc3)cc(O)c12`, for which the growth was -59.5% (active).

As to `CC(=O)c1cc(C(=O)c2ccc3c(c2)NC(=O)CO3)n2ccc3ccccc3c12`, the growth was 50% (inactive).

As for `O=C(CNc1nc(-c2ccccc2)cs1)Nc1ccc(Cl)cc1[N+](=O)[O-]`, the growth is -34.9% (active).

As for `CC(=O)c1ccc(Nc2nc(SCCC(C)C)nc(-c3ccc(F)cc3)c2C#N)cc1`, the growth is 69% (inactive).

As to `N#Cc1c(NC(=O)c2ccc(C(F)(F)F)cc2C(F)(F)F)sc2c1CCC(=O)C2`, the growth was -79.9% (active).

Turning to `O=C(c1ccc(O)cc1)C1[C@H](c2ccc(Br)cc2)[C@@H](c2ccccc2)NC12C(=O)Nc1ccccc12` (stereo not given in full), the growth was 0.478% (active).

With `COc1ccc(C2NC(=S)NC(C)=C2C(=O)OC(C)C)cc1OC` (stereo not given), the growth was 98.9% (inactive).

In the case of `COc1ccc(/C(CSc2nnc(-c3c[nH]c4ccccc34)n2-c2ccccc2)=N/O)cc1`, the growth was 0.589% (active).

Regarding `COc1ccc(CN2[C@@H](C(=O)NCc3ccc(C(=O)NO)cc3)Cc3c([nH]c4ccccc34)[C@@H]2C)cc1`, the growth is 7.58% (active).

In the case of `COc1cc(/C=N/NC(=O)c2ccc3nc(-c4ccc(Cl)cc4)[nH]c3c2)cc(OC)c1OC`, the growth is 107% (inactive) and -89.3% (active).

On to `O=C(Nc1cccc(-c2cn(-c3ccc4oc(=O)ccc4c3)nn2)c1)Nc1cc(C(F)(F)F)cc(C(F)(F)F)c1`, for which the growth is -23.3% (active).

On to `CCOP(=O)(OCC)O[C@H]1CC[C@]2(C)[C@H]3CC[C@@H]4[C@@H]([C@](C)(O)CCC=C(C)C)CC[C@@]4(C)[C@]3(C)CC[C@H]2C1(C)C`, for which the growth was -23.3% (active).

For the compound `COc1ccc(CN2[C@H](C(=O)NCCCCCCC(=O)NO)Cc3c([nH]c4ccccc34)[C@H]2C2CC2)cc1`, the growth was 4.06% (active).

`CN(C)c1ccc(/C=C/c2nc3ccccc3c(=O)n2CC(=O)Nc2ccc(Cl)cc2)cc1`: the growth was 31.3% (inactive).

Regarding `COc1cccc(-c2ccnc(/N=C(\N)Nc3ccc(S(=O)(=O)Nc4nc(C)cc(C)n4)cc3)n2)c1`, the growth was 115% (inactive).

Take `COc1cc(/C=C/C(=O)c2ccc(S(=O)(=O)NCCNc3nc(Nc4ccc(F)cc4)nc(N(C)C)n3)cc2)cc(OC)c1OC`: the growth is -50.5% (active).
